We go through 40 molecules from PubChem BioAssay (NCATS).

Records with an inconclusive call do not appear. Entries that show only a call come without a potency. Calls of active or inactive are those of the source. Calls come from the whole dose curve; as a rule, active = well fitted inhibition curve with a large enough effect; inconclusive = small, poorly fitted or top-dose-only effect; inactive = flat fitted curve, though single readings scatter.
Potency is the fitted concentration of half-maximal effect.

Chain of Glutathione peroxidase 1 (Homo sapiens) (P07203 whole entry, looked up): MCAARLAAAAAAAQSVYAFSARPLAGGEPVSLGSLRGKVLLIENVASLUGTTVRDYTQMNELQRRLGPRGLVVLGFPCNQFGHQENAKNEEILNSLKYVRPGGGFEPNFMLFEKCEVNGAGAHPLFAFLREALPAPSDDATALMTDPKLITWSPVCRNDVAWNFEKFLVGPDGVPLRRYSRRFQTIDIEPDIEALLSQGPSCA

The test addresses Glutathione peroxidase 1 (Homo sapiens) (UniProt P07203). The test is described as follows: Primary qHTS Assay for Inhibitors of Recombinant Selenoprotein Glutathione Peroxidase 1 (GPX1) (AID 1845191). Note: nearly all actives have a fitted effect of over 65% in size. As to conditions: recombinant GPX1, GR-coupled NADPH fluorescence, 15 min; series mostly up to 48.8 µM. An excerpt: Assay Provider: Elias S.J. Arner MD PhD.
Department of Medical Biochemistry and Biophysics
Karolinska Institutet, Solna, Stockholm, Sweden
Selenoprotein glutathione peroxidases (GPX), like the ubiquitously expressed GPX1 and the ferroptosis modulator GPX4, enact their antioxidant activities by reducing hydroperoxides using glutathione. […] GPX1 and GPX4 inhibitors have thus shown promise as anti-cancer agents. Existing inhibitors are often promiscuous, or modulate GPX activity only indirectly, so novel direct inhibitors identified through screening against GPX1 and GPX4 could be valuable. Here, we developed optimized glutathione reductase (GR)-coupled GPX assays for the biochemical high-throughput screen (HTS) of almost 12,000 compounds with known mechanisms of action. Initial hits were triaged using a GR counter-screen, assessed for isoform specificity using a separate GPX2 assay, and were assessed for general selenocysteine-targeting activity using a thioredoxin reductase (TXNRD1) assay. With this suite of assays, we identified novel GPX1/GPX2- and GPX4-specific inhibitors and can here present a validated pipeline for future discovery research for selenoprotein-targeting agents.
SEQUENCE No. (e.g., 1, 2, 3, etc.); […] (e.g., Cells, Incubation, Reagent, etc.); VALUE; DESCRIPTION.
1; Reagent 1; 3 uL; GPx1 enzyme or no enzyme control in 1536-well, black, solid Greiner assay plate.
2; Compound; 25 nL; Kalypsis pin tool (Wako USA) equipped with a 1536-well pin head.
3; Incubation; 30 min; room temperature.
4; Reagent 2; 1 uL; 10 nM GPX1, 1 mM GSH, 0.5 mM CHP, 0.5 mM NADPH, 100 nM GR, 0.01% BSA substrate
5; Detection; Fluorescence; ViewLux microplate reader, excitation 340 nm and emission 450 nm.
6; Incubation; 15 min; room temperature.
7; Detection; Fluorescence; ViewLux microplate reader, excitation 340 nm and emission 450 nm.
NOTES (numbers refer to Sequence numbers above)
1. 3 uL of 16.66 nM GPX1 and 0.016% BSA in assay buffer (50 mM Tris-HCl, 2 mM EDTA (pH 7.5), 150 mM NaCl) was added to columns 3-48 of 1536-well assay plates using a BioRAPTR Flying Reagent Dispenser (Let's Go Robotics (LGR), Carlsbad, CA). A no-enzyme control (0.01% BSA in TES assay buffer) was added to columns 1-2.
2. 25 nL of test compounds and DMSO controls were added to each well with a pin tool (Kalypsys).
3. The assay plates were incubated for 30 minutes at room temperature.
4. 1 uL of master mix (500 nM glutathione reductase (GR), 5 mM reduced glutathione (GSH), 2.5 mM NADPH in assay buffer) was added. 1 uL of cumene hydroperoxide (CHP) ([2.5 mM] in 50% EtOH) was then added within 5 minutes to initiate the reaction. Final concentrations were: 10 nM GPX1, 1 mM GSH, 0.5 mM CHP, 0.5 mM NADPH, 100 nM GR, 0.01% BSA.
5. Initial fluorescence readout (t=0) at 340/450 nm was measured using a ViewLux multimodal detector (PerkinElmer, Waltham, MA).
7. Endpoint fluorescence readout (t=15) at 340/450 nm was measured 15 min after room temperature incubation.
As to `OC[C@H]1O[C@H](O[C@]2(CCl)O[C@H](CCl)[C@@H](O)[C@@H]2O)[C@H](O)[C@@H](O)[C@H]1Cl`, the Potency entry was “inactive”. The same measure, in the same setting: the result for `CC(=O)O[C@]1(C(C)=O)CC[C@H]2[C@@H]3C[C@H](C)C4=CC(=O)CC[C@]4(C)[C@H]3CC[C@@]21C` reads “inactive”; that for `CCCN1CCCC[C@H]1C(=O)Nc1c(C)cccc1C`, “inactive”. Still for that read-out and setting: the value for `CC(=O)[C@H]1CC[C@H]2[C@@H]3C[C@H](C)C4=CC(=O)CC[C@]4(C)[C@H]3[C@@H](O)C[C@]12C` was “inactive”.

For `C=C1C[C@H]2[C@@H]3C=C(C)C4=CC(=O)CC[C@]4(C)[C@H]3CC[C@]2(C)[C@@]1(OC(C)=O)C(C)=O`, the Potency entry was “inactive”. As to `CC(=O)N(O)CCCCCNC(=O)CCC(=O)N(O)CCCCCNC(=O)CCC(=O)N(O)CCCCCN`, the Potency result is “inactive”. Still for that read-out and setting: the result for `C[C@@H]1C(=O)NC2=Nc3cccc(Cl)c3CN21` reads “inactive”; that for `COc1cc(N)c(Cl)cc1C(=O)NC1CCN(CCCOc2ccc(F)cc2)CC1OC` (stereo not given), “inactive”.

On to `Cc1ccc(Nc2c(F)cccc2Cl)c(CC(=O)O)c1`, for which the Potency result is “inactive”. For `CC(O)(P(=O)(O)O)P(=O)(O)O`, the Potency result is “inactive”. The same measure, in the same setting: the value for `CC(=O)OCC(=O)[C@@]1(OC(C)=O)[C@@H](C)C[C@H]2[C@@H]3C[C@H](F)C4=CC(=O)C=C[C@]4(C)[C@@]3(F)[C@@H](O)C[C@@]21C` was “inactive”; that for `C/C=C/c1ccc(OC)cc1` was “inactive”. With `Oc1c(I)cc(I)c2cccnc12`, the Potency result was “inactive”. The same measure, in the same setting: the value for `CCN(CC)C(=O)/C(C#N)=C/c1cc(O)c(O)c([N+](=O)[O-])c1` was “inactive”. For `CCn1cc(C(=O)O)c(=O)c2cnc(N3CCCC3)nc21`, the activity, negative = inhibition is -13.1% [at 9.52 µM] (inactive). Turning to `Cc1ccc(C(=O)C(C)CN2CCCCC2)cc1` (stereo not given), the Potency result is “inactive”. Consider `Cc1c(N(C)CS(=O)(=O)O)c(=O)n(-c2ccccc2)n1C`, for which the Potency was 3.21 µM (active). For `C[N+]1(CCCCC[N+]2(C)CCCC2)CCCC1`, the Potency entry is “inactive”. Same read-out and setting: the value for `C[C@H]1C[C@H]2[C@@H]3CCC4=CC(=O)C=C[C@]4(C)[C@@]3(Cl)[C@@H](O)C[C@]2(C)[C@@]1(O)C(=O)CO` was “inactive”; that for `CN1C(CCl)Nc2cc(Cl)c(S(N)(=O)=O)cc2S1(=O)=O` (stereo not given) was “inactive”; that for `CCCC(=O)O[C@]1(C(=O)CO)CC[C@H]2[C@@H]3CCC4=CC(=O)CC[C@]4(C)[C@H]3[C@@H](O)C[C@@]21C` was “inactive”.

With `O=c1ccc2ccccc2o1`, the Potency result is “inactive”.

On to `COC(=O)CCc1ccc(OCC(O)CNC(C)C)cc1` (stereo not given), for which the Potency result was “inactive”.

In the case of `CC(=O)Oc1ccc(C(=C2CCCCC2)c2ccc(OC(C)=O)cc2)cc1`, the Potency entry was “inactive”. As to `CCN(CCCCOC(=O)c1ccc(OC)c(OC)c1)C(C)Cc1ccc(OC)cc1` (stereo not given), the Potency result is “inactive”. Turning to `C#C[C@]1(O)CC[C@H]2[C@@H]3CCC4=CC(=O)CC[C@@H]4[C@H]3CC[C@@]21C`, the Potency result was “inactive”.

As for `O=C1CCC(c2ccc(-n3ccnc3)cc2)=NN1`, the Potency entry was “inactive”. On the same count and under the same terms, the value for `CC/C(=C(/CC)c1ccc(O)cc1)c1ccc(O)cc1` was “inactive”; that for `CC(C)(C)CC(C)(C)c1ccc(OCCOCC[N+](C)(C)Cc2ccccc2)cc1` was “inactive”. With `CNCCC(Oc1ccccc1C)c1ccccc1` (stereo not given), the Potency result was “inactive”.

Regarding `CCN(CCCc1ccccc1)CCCc1ccccc1`, the Potency result was “inactive”. For `CC(=O)Nc1c(I)cc(I)c(C(=O)O)c1I`, the Potency result is “inactive”. Take `COc1cccc(OC)c1C(=O)N[C@@H]1C(=O)N2[C@@H]1SC(C)(C)[C@@H]2C(=O)O`: the Potency result was “inactive”.

On to `CC1(C)OC[C@@H](COC(=O)CCc2ccc(OC[C@@H](O)CNCCNC(=O)N3CCOCC3)cc2)O1`, for which the Potency result was “inactive”. In the case of `COc1ccc(CN2CCN(C(c3ccc(F)cc3)c3ccc(F)cc3)CC2)c(OC)c1OC`, the Potency result is “inactive”. For `O=c1[nH]c(=O)n([C@H]2CCCO2)cc1F`, the Potency entry is “inactive”. As for `CC1(C)O[C@@H]2[C@@H](CO[C@@]3(COS(N)(=O)=O)OC(C)(C)O[C@@H]23)O1`, the Potency result was “inactive”.

`CCCCOc1ccc(C(=O)CCN2CCCCC2)cc1`: the Potency result was “inactive”. For `Oc1ccc(O)cc1`, the Potency result was “inactive”. As for `CC(C)N=C(N)/N=C(\N)Nc1ccc(Cl)cc1`, the Potency result is “inactive”.
